The source of these data is PubChem BioAssay AID463173 (ICCB-Longwood Screening Facility, Harvard Medical School, 2010).

The whole screen tested about 52,000 compounds, of which about 1,700 (3.3%) were called active. Only a selection was taken, and actives are over-represented in it overall. Unmarked numbers belong to inactive results. Cut-off read from the data, not from the text of the source: active = survival mostly below about 52% (no sharp cut-off); inactive = mostly above about 56%.

For this experiment, the system named is Wild type. Description: growth inhibition of S. aureus wild type versus tarO mutant, primary screen, teichoic acid synthesis inhibitors, RN4220, OD600 (AID 463173). The conditions noted are these: S. aureus RN4220 wild type/DeltatarO growth, OD600, 18 h, stronger effect = lower value, screened at 18.75 µg/mL (by protocol).
As for `COc1cccc(C(=O)Nc2nc(-c3nnn(-c4cc(C)ccc4C)c3C)ns2)c1`, the survival is 72%. To `CCOc1ccc(C(=O)NCC(c2ccco2)S(=O)(=O)c2ccc(C)cc2)cc1` (stereo not drawn) belongs 85%; to `Cc1ccc2nc3c(c(Nc4ccc(C)c(C)c4)c2c1)CCC3`, 39%; to `CCOc1ccc(NC(=O)c2ccc(-c3cccc(Cl)c3C)o2)cc1`, 66%. To `C=Cc1ccc(Cn2c(=O)n(-c3cccc(Cl)c3)c(=O)c3c4c(sc32)CN(C(C)=O)CC4)cc1` belongs 81%; to `COc1ccc(OC(C)C(=O)NCc2nc(-c3cccc(C)c3)no2)cc1` (stereo not drawn), 87%; to `Cc1noc2nc(C(=O)O)nc(N3CCCCC3)c12`, 73%. `COc1cccc(OCc2nc3ccccc3n2Cc2ccccc2)c1`: the survival was 86%. On to `CC(C)CCNc1ncnc2c1nnn2Cc1ccccc1`, for which the survival was 111%.

Consider `Cc1ccc(C2c3c(-c4cc(C)ccc4O)n[nH]c3C(=O)N2Cc2ccco2)cc1` (stereo not drawn), for which the survival is 1% (active). To `O=C(Nc1ccc(-c2nc3ccccc3s2)c(O)c1)c1ccc(Br)cc1` belongs 85%; to `CCn1c(CSc2ncccn2)nnc1SCC(=O)N1CCc2ccccc21`, 102%. In the case of `COc1ccc(CNC(=O)c2cc3oc4ccccc4c3n2C)cc1OC`, the survival is 64%. To `N#C/C(=C/C=C/c1ccco1)c1nc2ccccc2[nH]1` belongs 113%; to `CCCCOc1ccc(C2(C(=O)O)CCCC2)cc1`, 105%. To `COC(=O)c1ccccc1NC(=O)c1ccc(COc2cc(C)cc(C)c2)o1` belongs 59%; to `Cc1ccc(C)c(S(=O)(=O)n2nnc3ccccc32)c1`, 104%; to `O=C(COc1ccccc1F)Nc1ccccc1OCc1cc(=O)n2ccccc2n1`, 79%.

On to `Cc1c(C(=O)N(C)C)sc2c1c(=O)n(-c1ccccc1C(F)(F)F)c(=O)n2Cc1ccccc1C#N`, for which the survival was 66%.

Turning to `CCOC(=O)Cn1c(=O)oc2cc(S(=O)(=O)N3CCN(c4ccc(C(C)=O)cc4)CC3)ccc21`, the survival is 81%. To `Cc1ccc(Cn2c(CNC(=O)Cc3cccc([N+](=O)[O-])c3)nc3cccnc32)cc1` belongs 67%; to `CCCCNc1nc2c(S(=O)(=O)c3ccc(Cl)cc3)nnn2c2ccsc12`, 89%; to `COc1ccc(Cn2c(SC)nc3ccccc32)cc1`, 108%.

Consider `CCCCN(C)C(=O)CSc1c2c(nc3ccc(Cl)cc13)CCCC2`, for which the survival is -2% (active). Regarding `CCc1ccc(S(=O)(=O)NCc2cccn2Cc2cccc(C)c2)cc1`, the survival is 71%. On to `Cc1ccc(/C=N/NC(=O)C2=NNC(=O)C2C)o1` (stereo not drawn), for which the survival was 107%. Turning to `O=C(CSc1nc(-c2ccc(F)cc2)cc(C(F)(F)F)n1)NCc1ccccc1`, the survival is 84%. Consider `COc1ccc(CNC(=O)c2cc3cc4ccc(C)cc4nc3o2)cc1`, for which the survival was 88%. For `Cc1cn(C)c(CC(=O)NCc2ccccc2)c1C(=O)O`, the survival was 80%. To `O=S1(=O)C=C(Sc2nc3ccccc3s2)c2ccccc21` belongs 0% (active); to `COc1ccc(CCNC(=O)c2ccc3nc(CCc4ccccc4)oc3c2)cc1OC`, 10% (active); to `O=C(CSc1n[nH]c(-c2ccc(F)cc2)n1)NCCc1ccccc1`, 120%. To `CCCCOc1ccc(CNC(=O)c2cnc3sc(N4CCCCCC4)nn3c2=O)cc1` belongs 91%; to `Cc1ccccc1NC(=O)CSc1nnc(C)c(=O)[nH]1`, 89%. As to `CCc1ccc(CNC(=O)c2ccc3c(c2)nc2n3CCOC2)cc1`, the survival is 111%. To `COc1ccc(NC(=O)CN(c2ccc(C)cc2)S(=O)(=O)c2cccs2)cc1` belongs 84%; to `CCCCN(C)C(=O)Cn1c(SCC(=O)Nc2ccc(C)c(C)c2)nc2ccccc21`, 14% (active); to `CC1=C(C(=O)Nc2ccccc2)C(c2ccc(O)cc2)n2nc(SCc3ccccc3)nc2N1` (stereo not drawn), 115%.

With `COc1cc(OC)c(NC(=O)c2cnn(-c3cccc(Cl)c3C)c2C2CCN(C(=O)OC(C)(C)C)CC2)cc1Cl`, the survival was 53%.

As for `COc1ccc(NC(=O)c2cc3c(=O)n(Cc4cccnc4)ccc3nc2C)cc1Cl`, the survival is 124%. To `CSc1cccc(-n2nnc(-c3nsc(NC(=O)c4cccs4)n3)c2C)c1` belongs 80%; to `O=C(CSc1nnnn1Cc1ccccc1)Nc1ccccc1`, 114%.

With `Cc1cccc(OC(=O)c2cc(-c3ccc4c(c3)OCCO4)on2)c1C`, the survival is -6% (active). To `CCC1CCCCN1CCCNC(=O)CN1C(=O)c2cccnc2Oc2ccc(Cl)cc21` (stereo not drawn) belongs 65%; to `Cc1ccccc1NC(=O)c1ccc(NC(=O)N2CCSc3ncccc32)cc1`, -4% (active). To `COc1ccccc1NC(=O)CCn1cnc2ccccc2c1=O` belongs 76%. To `CC(C)(C)n1cnc2cc(NCc3ccccc3Cl)ccc21` belongs 8% (active). For the compound `Cc1ccc(-c2cc(C(=O)Oc3ccc(C#N)cc3)no2)cc1`, the survival was 88%. As for `CCOc1ccc(-c2c(C)nn3c(C)c(C(=O)NCCN(C)C)cnc23)cc1OCC`, the survival was 87%.

`Cc1c(Cl)cccc1NS(=O)(=O)c1ccc2[nH]cc(C(=O)NC3CCCC3)c(=O)c2c1`: the survival is 11% (active). To `CCN(CC)/C(=N/OCc1ccc(Cl)cc1Cl)c1nonc1N` belongs 100%; to `Cc1cc(C)cc(Nc2cc(C(=O)NCc3ccccc3)c3ccccc3n2)c1`, 139%. Take `CCOc1ccc(Nc2nc(N)c(C(=O)c3ccccc3Cl)s2)cc1`: the survival was -2% (active). To `Cc1ccc(CNC(=O)C(C)n2nc(C)c3sc4ccccc4c3c2=O)cc1` (stereo not drawn) belongs 105%; to `Cc1cccc(OCCCC(=O)Nc2sc3c(c2C(N)=O)CCC(C)C3)c1` (stereo not drawn), 88%; to `COc1ccc(CCNC(=O)CSCc2nc(-c3cccc(C)c3)oc2C)cc1OC`, 74%. With `Cc1ccc(C2c3[nH]c4ccccc4c3CCN2C(=O)c2ccc(N(C)C)cc2)cc1` (stereo not drawn), the survival was 68%. To `CCOC(=O)c1cnc2c(ccc3ccccc32)c1Nc1ccc(C(C)=O)cc1` belongs 0% (active); to `Cc1ccc(NC(=O)NCCOCCn2c(=O)oc3ccccc32)c(C)c1`, 88%. To `O=C(NC1CCCCC1)c1ccc(Cn2c(SCc3ccc(F)cc3)nc3cccnc32)cc1` belongs 0% (active); to `CCCOc1ccc(C2c3c(-c4ccccc4O)n[nH]c3C(=O)N2Cc2cccnc2)cc1` (stereo not drawn), 3% (active).

Consider `CCCNC(=O)Cn1nc(-c2ccc(C)cc2)c2cnc3ccc(CC)cc3c21`, for which the survival was 10% (active). To `Cc1ccc(C(=O)NC(C)C)cc1C` belongs 110%. For the compound `Cc1ccc2cccc(NC(=O)c3cccc4c(Cl)cccc34)c2n1`, the survival was 69%. To `CC(=O)N1CCCc2cc(S(=O)(=O)N3CCCC(C(=O)Nc4ccc(C)c(F)c4)C3)ccc21` (stereo not drawn) belongs 73%.

As for `CCc1nn(CC(=O)Nc2ccc(C)c(F)c2)c(=O)c2cc3cc(C)ccc3n12`, the survival is 109%. To `CCOc1ccc(-c2cc(-c3nc(-c4cc(OC)c(OC)c(OC)c4)no3)[nH]n2)cc1` belongs 123%. To `Cc1ccc(Cn2ccc(NC(=O)c3cc(-c4ccc(Cl)c(Cl)c4)on3)n2)cc1` belongs 74%; to `O=C(Nc1cc(Cl)ccc1Cl)c1cc(S(=O)(=O)NCCc2ccccc2)ccc1F`, 133%; to `Cc1ccc(C(=O)N2CCC(C)CC2)cc1NC(=O)c1nsc2ccccc12`, 80%. To `CCOc1cc(CNc2ccc(O)cc2)ccc1OCc1ccc(Cl)cc1` belongs 10% (active); to `CCN(C(=O)CSc1nc2ccccc2nc1Cc1cccc(OC)c1)c1cccc(C)c1`, -2% (active).

As to `CCn1c(=O)cc(OCC(=O)N(C)c2cc(Cl)ccc2C)c2ccccc21`, the survival was 62%. With `CN1C(N)=NC(=O)C1(CO)CO`, the survival was 104%. To `N#Cc1c(NC(=O)c2cc3nc(-c4ccc(Br)cc4)cc(C(F)(F)F)n3n2)sc2c1CCCC2` belongs 0% (active); to `Cc1cc(C)n(-c2nc3cc(Cl)ccc3nc2Nc2ccc(C)c(F)c2)n1`, 86%. To `COc1ccc(N2C(=O)CSC23C(=O)N(Cc2ccccc2F)c2ccccc23)cc1Cl` (stereo not drawn) belongs 68%; to `CCOC(=O)c1ccccc1NC(=O)Cn1c(=O)n(CCC(=O)N2CCc3ccccc3C2)c(=O)c2ccccc21`, 88%; to `O=C(CSc1nc2c([nH]c3ccccc32)c(=O)n1-c1ccccc1)N1CCOCC1`, 75%. Turning to `Cc1ccc(NC(=O)CN2CCSc3ccc(S(=O)(=O)N4CCCC4)cc32)cc1`, the survival was 98%. To `Cc1nc2ccccc2n1C(C)c1ccccc1` (stereo not drawn) belongs 111%; to `CCc1ccccc1NC(=O)Cn1nc(C(F)(F)F)c2c1CCC2`, 74%; to `O=S(=O)(c1cccc(Cl)c1)c1nnn2c1nc(NC1CCCC1)c1sccc12`, 95%. As for `Cn1ncc2c(NCc3ccc(Cl)cc3)ncnc21`, the survival was 75%. To `COC(=O)c1cc2oc(C)cc2n1Cc1ccc(Br)cc1F` belongs 48%.

On to `CCc1nn2c(=O)cc(COC(=O)c3ccc(NC(=O)C4CCCCC4)cc3)nc2s1`, for which the survival is 68%. With `Cc1ccc(CNC(=O)c2ccc(Cn3c(SCc4ccc(F)cc4)nc4cccnc43)cc2)o1`, the survival is 84%. Take `COC(=O)C(C)n1cnc2sc3c(c2c1=O)CCCC3` (stereo not drawn): the survival is 102%. To `O=C(Nc1c(C(=O)N2CCN(c3ccccc3)CC2)oc2ccccc12)c1ccco1` belongs 10% (active); to `CCOC(=O)c1ccc(NC(=O)C2CCCN(c3ccc(Sc4ccc(C)cc4)nn3)C2)cc1` (stereo not drawn), 80%.

Turning to `O=C(NCCc1ccc(F)cc1)C(=O)NCC(c1ccco1)S(=O)(=O)c1cccs1` (stereo not drawn), the survival is 53%. To `CCCC(=O)Nc1cccc(-c2nc3ncccc3o2)c1` belongs 88%. To `Oc1ccc(Nc2nc3ccccc3n3cnnc23)cc1` belongs 78%.
